Our source for the growth values is PubChem BioAssay (NCI).

About 83,000 compounds went through this panel and 20% of them were active in at least one assay; those are over-represented in the sample as a whole.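 Interpretation: 100, growth as untreated; towards 0, rising growth inhibition; 0, no net growth; 0 to -100, cell death. Compounds scoring below 10 were considered active.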 Unmarked numbers belong to inactive results. The source made the active and inactive calls.

Test systems include HCT-15 colon; HT29 colon; SNB-75 CNS; SNB-19 CNS; U251 CNS; PC-3 prostate; SK-MEL-5 melanoma; UACC-62 melanoma; LOX IMVI melanoma; SK-MEL-28 melanoma; SK-MEL-2 melanoma; EKVX NSCLC; SN12C renal; UO-31 renal; TK-10 renal; ACHN renal; CAKI-1 renal; A498 renal; CCRF-CEM leukemia; MOLT-4 leukemia.
Assay in all cases: NCI-60 one-dose screen, 48 h (100 = growth as untreated, 0 = no growth, -100 = all killed)
Holding throughout (settings): 10 µM

Take `O=C(/C=C/Nc1ccccc1)c1ccc2c(c1)Nc1ccccc1S2`: the growth was 80.4% in the assay on HCT-15 colon; 90.4% with HT29 colon; 106% in the assay with SNB-75 CNS; 36.3% in the assay on SNB-19 CNS; 38% in the assay on U251 CNS; 78.5% in the assay on PC-3 prostate. The growth is 96.7% in the assay on SK-MEL-5 melanoma; 68.9% with UACC-62 melanoma; 79.9% in the assay with LOX IMVI melanoma; 100% in the assay on SK-MEL-28 melanoma; 78.1% in the assay on SK-MEL-2 melanoma; 81.4% in the assay with EKVX NSCLC. Further, the growth with SN12C renal is 69.2%; in the assay on UO-31 renal it was 93.1%; with TK-10 renal it was 96.2%; in the assay on ACHN renal, 84.3%; in the assay with CAKI-1 renal, 91.5%; in the assay on A498 renal, 120%. Besides, the growth is 94.2% in the assay with CCRF-CEM leukemia and 89.7% with MOLT-4 leukemia.

Regarding `O=c1[nH]c2ccc(Cl)cc2cc1CSc1ccc(Nc2nccc(-c3ccc(Cl)cc3)n2)cc1`, the growth with HCT-15 colon is 16.3%; with HT29 colon, 44.9%; with SNB-75 CNS, 101%; in the assay with SNB-19 CNS, 77.5%; in the assay on U251 CNS, 21%; in the assay with PC-3 prostate it was 34.4%. In addition, the growth in the assay with SK-MEL-5 melanoma was 97%; in the assay on UACC-62 melanoma, 100%; in the assay with LOX IMVI melanoma, 35.8%; in the assay with SK-MEL-28 melanoma, 98.7%; in the assay on SK-MEL-2 melanoma it was 99.2%; with EKVX NSCLC, 82%. Moreover, the growth is 72.9% in the assay on SN12C renal; 90% with UO-31 renal; 36.4% with TK-10 renal; 83.5% in the assay on ACHN renal; 84.9% with CAKI-1 renal; 118% with A498 renal. Besides, the growth in the assay with CCRF-CEM leukemia was 74.8%; with MOLT-4 leukemia, 46.4%.

In the case of `O=C(/C=C/Nc1ccc(F)cc1F)c1ccc2c(c1)Nc1ccccc1S2`, the growth is 33.1% in the assay with HCT-15 colon; 70.8% in the assay with HT29 colon; 124% in the assay with SNB-75 CNS; 63.9% with SNB-19 CNS; 73% with U251 CNS; 74.8% in the assay on PC-3 prostate. Also, the growth with SK-MEL-5 melanoma is 76.1%; with UACC-62 melanoma, 48.8%; in the assay with LOX IMVI melanoma it was 65.9%; in the assay on SK-MEL-28 melanoma it was 79.2%; in the assay on SK-MEL-2 melanoma it was 86.5%; in the assay on EKVX NSCLC it was 74.2%. Moreover, the growth is 82% with SN12C renal; 80.3% with UO-31 renal; 100% in the assay with TK-10 renal; 78.6% with ACHN renal; 83.9% with CAKI-1 renal; 108% in the assay on A498 renal. The growth was 73.8% in the assay on CCRF-CEM leukemia and 66.7% in the assay on MOLT-4 leukemia.

As for `N#Cc1c(Cl)nc(SCc2ccc(F)cc2)nc1-c1ccc(F)cc1`, the growth in the assay with HCT-15 colon was 87%; in the assay on HT29 colon, 66.6%; in the assay with SNB-75 CNS, 123%; in the assay with SNB-19 CNS, 98%; in the assay on U251 CNS it was 92.8%; in the assay with PC-3 prostate it was 91.1%. In addition, the growth is 86.2% with SK-MEL-5 melanoma; 86% with UACC-62 melanoma; 90.2% in the assay with LOX IMVI melanoma; 104% in the assay with SK-MEL-28 melanoma; 97.9% with SK-MEL-2 melanoma; 89.1% in the assay on EKVX NSCLC. In addition, the growth in the assay with SN12C renal was 80.9%; in the assay with UO-31 renal, 87.1%; in the assay on TK-10 renal, 98.2%; with ACHN renal, 99.5%; in the assay with CAKI-1 renal it was 94.9%; in the assay with A498 renal, 115%. For the same compound, the results for the growth with CCRF-CEM leukemia and in the assay on MOLT-4 leukemia were 86.7% and 80.6%, respectively.

Consider `O=c1[nH]c2ccccc2cc1CSc1ccc(Nc2nccc(-c3ccc(Cl)cc3)n2)cc1`, for which the growth in the assay on HCT-15 colon was 8.92% (active); in the assay on HT29 colon, 0.0418% (active); with SNB-75 CNS, -41.8% (active); in the assay with SNB-19 CNS, -40.3% (active); in the assay with U251 CNS it was -72.3% (active); in the assay with PC-3 prostate it was 8.58% (active). For the same compound, the growth was 48.2% with SK-MEL-5 melanoma; 23.7% in the assay with UACC-62 melanoma; -79.6% (active) with LOX IMVI melanoma; 43.2% in the assay on SK-MEL-28 melanoma; 4.31% (active) in the assay on SK-MEL-2 melanoma; -49.6% (active) in the assay on EKVX NSCLC. Further, the growth is -47.7% (active) in the assay with SN12C renal; -70.4% (active) with UO-31 renal; -64.2% (active) in the assay with TK-10 renal; -89.9% (active) in the assay with ACHN renal; -83.5% (active) with CAKI-1 renal; -65.3% (active) in the assay with A498 renal. Also, the values for the growth in the assay on CCRF-CEM leukemia and in the assay on MOLT-4 leukemia were 57.1% and 59.8%, respectively.

Take `Cc1cc(C)nc(NS(=O)(=O)c2ccc(N/C(N)=N/c3nccc(-c4ccccc4)n3)cc2)n1`: the growth is 59.4% in the assay on HCT-15 colon; 83.5% in the assay on HT29 colon; 88.3% in the assay with SNB-75 CNS; 77.8% in the assay with SNB-19 CNS; 77.6% in the assay with U251 CNS; 65.4% in the assay on PC-3 prostate. The growth with SK-MEL-5 melanoma was 46.3%; with UACC-62 melanoma, 59%; in the assay with LOX IMVI melanoma, 39.4%; in the assay on SK-MEL-28 melanoma, 74.5%; in the assay on SK-MEL-2 melanoma it was 89.5%; in the assay with EKVX NSCLC it was 43%. Besides, the growth in the assay on SN12C renal was 73.6%; in the assay with UO-31 renal, 34.7%; with TK-10 renal it was 76.4%; in the assay on ACHN renal it was 61.7%; with CAKI-1 renal, 43.6%; in the assay on A498 renal it was 71.2%. In addition, the growth with CCRF-CEM leukemia is 67.7%; with MOLT-4 leukemia, 38.8%.

In the case of `O=C(Nc1ccc(Cl)c([N+](=O)[O-])c1)Nc1ccc(Cl)c([N+](=O)[O-])c1`, the growth in the assay on HCT-15 colon is 7.01% (active); in the assay on HT29 colon it was 13.1%; in the assay on SNB-75 CNS it was 61.2%; with SNB-19 CNS, 10.8%; in the assay on U251 CNS, 10.6%; with PC-3 prostate, 10.4%. Moreover, the growth in the assay on SK-MEL-5 melanoma was -26.7% (active); in the assay on UACC-62 melanoma, 3.62% (active); in the assay with LOX IMVI melanoma, -8.77% (active); in the assay on SK-MEL-28 melanoma, 8.08% (active); with SK-MEL-2 melanoma, 30.7%; in the assay with EKVX NSCLC it was 17.8%. Besides, the growth in the assay on SN12C renal was 1.65% (active); in the assay with UO-31 renal it was -2.65% (active); with TK-10 renal, 48.3%; with ACHN renal, 4.21% (active); with CAKI-1 renal, 8.32% (active); with A498 renal it was 20.1%. The figures for the growth with CCRF-CEM leukemia and with MOLT-4 leukemia were 14.2% and 21.7%, respectively.
